8 molecules from PubChem BioAssay (EPA / NIEHS) can be followed below.

The nature of assay [1]: ATG_NFI_CIS: Attagene CIS-FACTORIAL HepG2 Assay for human Nuclear Factor I (NFI) (AID 2282989). To be noted: HepG2 cis-regulatory reporter, NFI response element transcription; actives raise or lower the signal. In a few lines: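 Reporter transcripts were measured by RT-PCR with fluorescent primer extension and capillary electrophoresis 24 h post-treatment. HepG2 cells carried transiently transfected cis-regulated reporter constructs reporting endogenous factor activity; gain or loss fitted against DMSO baseline.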

In assay [2] the target is Myc proto-oncogene protein (Homo sapiens) (UniProt P01106). Briefly: ATG_Myc_CIS: Attagene CIS-FACTORIAL HepG2 Assay for human Myelocytomatosis (Myc) Proto-Oncogene Transcription Factor (AID 2282990). To be noted: HepG2, Attagene cis-reporter transcription factor activity; actives raise or lower the signal. Summed up: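 HepG2 cells transiently transfected with multiple cis-promoter-driven reporter transcription units, so endogenous TF activity is read. After 24 h compound exposure, reporter mRNA was quantified by RT-PCR, 6-FAM labelling, HpaI digestion and capillary electrophoresis; bidirectional fit versus DMSO.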

Assay [3] can be described thus: ATG_NF_kB_CIS: Attagene CIS-FACTORIAL HepG2 Assay for human Nuclear Factor Kappa B (NF-kB) (AID 2282991). To be noted: HepG2 Attagene cis-factorial NF-kB reporter mRNA; actives raise or lower the signal. In a few lines: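 Read-out: reporter transcript levels quantified by RT-PCR plus capillary electrophoresis of 6-FAM-labelled, HpaI-cut fragments. Transfected HepG2 cells, 24 h compound exposure, endogenous NF-kB-driven cis element; gain or loss scored versus DMSO.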

Assay [4] can be described thus: ATG_NRF2_ARE_CIS: Attagene CIS-FACTORIAL HepG2 Assay for human Nuclear Factor Erythroid 2 Related Factor 2 (NFR2) response to Antioxidant Response Elements (ARE) (AID 2282992). Conditions: HepG2 Attagene ARE/NRF2 reporter, transcription factor activity; actives raise or lower the signal. Summed up: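 Endogenous transcription factor activity read out as reporter transcript levels (RT-PCR plus capillary electrophoresis, fluorescence) in transiently transfected HepG2 cells. Measured at 24 h after dosing; gain or loss of signal fitted versus DMSO.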

A short description of assay [5]: ATG_Oct_MLP_CIS: Attagene CIS-FACTORIAL HepG2 Assay for human Octamer-Binding Transcription Factor (Oct) (AID 2282993). To be noted: HepG2 Attagene cis-factorial Oct reporter, mRNA; actives raise or lower the signal. Summed up:
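Readout is reporter transcript level from RT-PCR with fluorescent primer extension and capillary electrophoresis, fitted in both directions against DMSO. Transfected HepG2 reporter units report endogenous factor activity after 24 h dosing.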

Assay [6] deals with Cellular tumor antigen p53 (Homo sapiens) (UniProt P04637). In words: ATG_p53_CIS: Attagene CIS-FACTORIAL HepG2 Assay for human p53 Transcription Factor (AID 2282994). Conditions: HepG2 p53 cis-element reporter, Attagene mRNA; actives raise or lower the signal. Summed up:
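Endogenous p53 activity read in transiently transfected HepG2 from a cis-element-driven reporter transcript after 24 h exposure. RNA reverse-transcribed, PCR-amplified, fluorescently labelled and sized by capillary electrophoresis; gain or loss fitted against DMSO baseline.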

A short description of assay [7]: BSK_3C_uPAR: BioMAP Diversity Plus: 3C Assay for Urokinase-type plasminogen activator receptor (uPAR) Biomarker Activity (AID 2282998). To be noted: BioMAP 3C HUVEC, uPAR biomarker ELISA; actives raise or lower the signal. In a few lines: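 Cell-surface uPAR on HUVEC (3C system) read by ELISA at 24 h post-treatment, with DMSO as baseline and fitting in both directions. Parallel cultures stained with SRB to flag overt cytotoxicity.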
Background: An ELISA detects its analyte on a solid surface through an enzyme-linked reagent.

Assay [8] is described as follows: BSK_3C_VCAM1: BioMAP Diversity Plus: 3C Assay for Vascular cell adhesion molecule 1 (VCAM1) Biomarker Activity (AID 2282999). Conditions: BioMAP 3C HUVEC, VCAM1 ELISA, cytokine-stimulated; actives raise or lower the signal. In a few lines:
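Vascular primary endothelium (human umbilical vein) was exposed to chemicals and assayed 24 h later. VCAM-1 levels came from ELISA, with DMSO serving as baseline for bidirectional fitting.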

Assay [9] is described as follows: BSK_4H_Eotaxin3: BioMAP Diversity Plus: 4H Assay for Eotaxin 3 Biomarker Activity (AID 2283000).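 On outcome: CCL26 protein level quantified by ELISA in parallel with SRB cytotoxicity check.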 To be noted: primary human endothelial cells (HUVEC); actives raise or lower the signal. In a few lines:
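Chemicals were added to human umbilical vein endothelium cultures, and Eotaxin-3 was quantified by ELISA at 24 h. Values were derived by bidirectional fitting with DMSO serving as negative control and activity baseline.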

In assay [10] the target is human Peroxisome Proliferator-activated Receptor delta (PPARd), PPARD (gene 5467) (UniProt Q03181). In words: ATG_PPARd_TRANS: Attagene TRANS-FACTORIAL HepG2 Assay for human Peroxisome Proliferator-activated Receptor delta (PPARd) (AID 2283002; active means hit-call score of the fitted dose curve at least 0.9, where 1 is the maximum). In a few lines: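 HepG2 cells transiently transfected with multiplexed GAL4-UAS reporter units and exogenous chimeric NR-Gal4 proteins; 24 h compound exposure. Reporter mRNA measured by RT-PCR, 6-FAM labelling, HpaI digestion and capillary electrophoresis; gain of signal versus DMSO.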

Read-out in assay [11]: Intercellular Adhesion Molecule 1 (ICAM1), ICAM1 (gene 3383)
In words: BSK_3C_ICAM1: BioMAP Diversity Plus: 3C Assay for Intercellular Adhesion Molecule 1 (ICAM1) Biomarker Activity (AID 2283003). Conditions: primary human endothelial cells (HUVEC); actives raise or lower the signal. Summed up:
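Chemicals are dosed onto primary human umbilical vein endothelium (3C system). After 24 h, ICAM-1 is measured by ELISA, and responses are fitted bidirectionally relative to DMSO.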

Assay [12] addresses Retinoic acid receptor alpha (Homo sapiens) (UniProt P10276). Briefly: ATG_RARa_TRANS: Attagene TRANS-FACTORIAL HepG2 Assay for human Retinoic Acid Receptor alpha (RARa) (AID 2283005; active means hit-call score of the fitted dose curve at least 0.9, where 1 is the maximum). Summed up: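 HepG2 cells transiently transfected with multiple reporter units expressing chimeric RARα-GAL4 fusion, with GAL4-UAS-driven reporters. After 24 h compound exposure, reporter mRNA induction quantified by RT-PCR and capillary electrophoresis with fluorescent labeling; gain-of-signal fitted relative to DMSO control.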

A short description of assay [13]: BSK_3C_Proliferation: Cell Proliferation Assessment in the BioMAP Diversity Plus: 3C Assay (AID 2283006).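 On AC50: potency may reflect either rise or fall in cell number versus DMSO.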 Conditions: primary human endothelial cells (HUVEC). Summed up:
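Cells (human umbilical vein endothelial, sub-confluent) receive test chemical; after 48 h they are fixed in 10% trichloroacetic acid, stained with 0.1% SRB and read at 560 nm. Activity is referenced to DMSO, fitting increases and decreases.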

Assay [14] deals with Peroxisome proliferator-activated receptor gamma (Homo sapiens) (UniProt P37231). In words: ATG_PPARg_TRANS: Attagene TRANS-FACTORIAL HepG2 Assay for human Peroxisome Proliferator-activated Receptor-gamma (PPARg) (AID 2283007; active means hit-call score of the fitted dose curve at least 0.9, where 1 is the maximum). Summed up: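 Read-out: reporter mRNA induction, detected by fluorescence after RT-PCR and capillary electrophoresis. Transiently transfected human HepG2 liver cells carrying a chimeric NR-Gal4 construct were dosed for 24 h; activity was fitted upward relative to DMSO.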

In assay [15] the target is Nuclear receptor subfamily 1 group I member 2 (Homo sapiens) (UniProt O75469). In words: ATG_PXR_TRANS: Attagene TRANS-FACTORIAL HepG2 Assay for human Pregnane X Receptor (PXR) (AID 2283008; active means hit-call score of the fitted dose curve at least 0.9, where 1 is the maximum). Summed up:
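Transactivation by exogenous PXR–GAL4 fusion measured as reporter transcript induction after 24 h compound treatment of transfected human HepG2 cells. Read-out via RT-PCR and capillary electrophoresis of labelled fragments, fitted upward relative to DMSO.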

Assay [16] has as its target human Retinoic Acid Receptor beta (RARb), RARB (gene 5915) (UniProt P10826). Briefly: ATG_RARb_TRANS: Attagene TRANS-FACTORIAL HepG2 Assay for human Retinoic Acid Receptor beta (AID 2283004; active means hit-call score of the fitted dose curve at least 0.9, where 1 is the maximum). In a few lines:
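Transient transfection of HepG2 with multiple reporter units → chemical dosing, 24 h → total RNA isolation → RT with oligo(dT) → reporter-specific PCR, 6-FAM primer extension, HpaI digest → capillary electrophoresis. Positive direction vs DMSO control.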

Assay [17] in a line: BSK_3C_TissueFactor: BioMAP Diversity Plus: 3C Assay for Tissue Factor Biomarker Activity (AID 2282997). Conditions: BioMAP 3C HUVEC, tissue factor biomarker readout; actives raise or lower the signal. In a few lines: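 After a 24 h chemical exposure of primary human umbilical vein endothelial cells, Tissue Factor levels were quantified by ELISA.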
For assay [18], the target named is human RAR-related Orphan Receptor beta (RORb), RORB (gene 6096) (UniProt Q92753). Briefly: ATG_RORb_TRANS: Attagene TRANS-FACTORIAL HepG2 Assay for human RAR-related Orphan Receptor beta (RORb) (AID 2283010; active means hit-call score of the fitted dose curve at least 0.9, where 1 is the maximum). In a few lines:
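Transfect HepG2 with multiple GAL4-UAS reporter transcription units; dose chemicals for 24 h; isolate RNA, reverse-transcribe and PCR-amplify reporter sequences; label, digest and resolve fragments by capillary electrophoresis; fit increases relative to DMSO.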

In assay [19] the target is human Peroxisome Proliferator-activated Receptor alpha (PPARa), PPARA (gene 5465) (UniProt Q07869). Briefly: ATG_PPARa_TRANS: Attagene TRANS-FACTORIAL HepG2 Assay for human Peroxisome Proliferator-activated Receptor alpha (PPARa) (AID 2283001; active means hit-call score of the fitted dose curve at least 0.9, where 1 is the maximum). In a few lines:
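Cells (HepG2) are transfected with multiple reporter transcription units, exposed to chemical for 24 h, then total RNA is reverse-transcribed and amplified. Labelled products are quantified by capillary electrophoresis; induction is referenced to DMSO.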

Results filed as inconclusive are left out. Active and inactive are the calls of the source. How the source made its calls, unless noted: active means hit-call score of the fitted dose curve at least 0.9, where 1 is the maximum; inactive means score below 0.9.

Sequence of human RAR-related Orphan Receptor beta (RORb), RORB (gene 6096) (Q92753 whole entry, looked up, the tested form may be a part): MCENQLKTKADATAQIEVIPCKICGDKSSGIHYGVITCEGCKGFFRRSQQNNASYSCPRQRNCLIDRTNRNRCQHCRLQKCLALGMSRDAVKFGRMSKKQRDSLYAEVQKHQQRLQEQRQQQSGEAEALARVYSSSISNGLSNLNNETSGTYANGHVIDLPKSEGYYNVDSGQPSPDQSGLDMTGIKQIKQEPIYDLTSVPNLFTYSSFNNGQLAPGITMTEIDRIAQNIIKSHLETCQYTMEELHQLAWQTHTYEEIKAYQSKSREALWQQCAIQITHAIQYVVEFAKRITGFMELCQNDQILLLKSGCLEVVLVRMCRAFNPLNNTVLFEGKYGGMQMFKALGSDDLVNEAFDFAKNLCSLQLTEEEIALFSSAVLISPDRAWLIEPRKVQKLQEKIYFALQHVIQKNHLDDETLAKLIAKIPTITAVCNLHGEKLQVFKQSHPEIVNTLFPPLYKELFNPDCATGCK
Sequence of human Peroxisome Proliferator-activated Receptor delta (PPARd), PPARD (gene 5467) (Q03181 whole entry, looked up, the tested form may be a part): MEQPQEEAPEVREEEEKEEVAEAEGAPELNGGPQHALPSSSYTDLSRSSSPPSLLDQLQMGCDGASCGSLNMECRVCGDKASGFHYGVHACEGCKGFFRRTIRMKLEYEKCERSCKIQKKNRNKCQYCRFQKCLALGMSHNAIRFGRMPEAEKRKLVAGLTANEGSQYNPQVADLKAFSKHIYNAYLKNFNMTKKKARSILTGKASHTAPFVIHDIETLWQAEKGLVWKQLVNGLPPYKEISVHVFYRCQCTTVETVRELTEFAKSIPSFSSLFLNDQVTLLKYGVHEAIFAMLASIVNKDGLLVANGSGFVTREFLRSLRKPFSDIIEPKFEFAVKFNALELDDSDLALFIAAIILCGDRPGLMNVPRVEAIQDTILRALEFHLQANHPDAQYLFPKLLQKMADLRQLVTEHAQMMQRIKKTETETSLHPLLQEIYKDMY
Sequence of Cellular tumor antigen p53 (Homo sapiens) (P04637 whole entry, looked up): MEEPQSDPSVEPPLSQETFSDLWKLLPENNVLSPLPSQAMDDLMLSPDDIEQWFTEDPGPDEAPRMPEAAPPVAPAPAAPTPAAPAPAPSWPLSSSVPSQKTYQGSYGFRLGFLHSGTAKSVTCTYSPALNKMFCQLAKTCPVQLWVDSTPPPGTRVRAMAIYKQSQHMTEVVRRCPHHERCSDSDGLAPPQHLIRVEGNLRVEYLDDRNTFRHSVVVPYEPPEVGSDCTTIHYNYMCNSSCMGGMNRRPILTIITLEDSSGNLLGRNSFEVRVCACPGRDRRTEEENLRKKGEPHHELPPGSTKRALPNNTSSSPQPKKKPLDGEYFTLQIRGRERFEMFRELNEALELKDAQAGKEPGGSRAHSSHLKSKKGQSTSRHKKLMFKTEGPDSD
Sequence of Peroxisome proliferator-activated receptor gamma (Homo sapiens) (P37231 whole entry, looked up, the tested form may be a part): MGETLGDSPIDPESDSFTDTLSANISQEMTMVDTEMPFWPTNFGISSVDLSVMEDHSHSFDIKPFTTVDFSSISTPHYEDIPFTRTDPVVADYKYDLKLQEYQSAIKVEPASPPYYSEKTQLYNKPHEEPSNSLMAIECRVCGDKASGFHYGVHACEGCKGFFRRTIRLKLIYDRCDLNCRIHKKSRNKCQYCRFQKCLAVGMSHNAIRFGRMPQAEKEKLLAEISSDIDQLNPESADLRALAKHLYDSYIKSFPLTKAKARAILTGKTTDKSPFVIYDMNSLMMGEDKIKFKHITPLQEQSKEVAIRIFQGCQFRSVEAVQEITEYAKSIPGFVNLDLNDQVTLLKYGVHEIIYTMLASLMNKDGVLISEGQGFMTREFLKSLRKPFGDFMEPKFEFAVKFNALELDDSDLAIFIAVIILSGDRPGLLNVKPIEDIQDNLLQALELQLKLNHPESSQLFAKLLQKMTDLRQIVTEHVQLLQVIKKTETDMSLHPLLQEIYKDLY
Sequence of human Retinoic Acid Receptor beta (RARb), RARB (gene 5915) (P10826 whole entry, looked up): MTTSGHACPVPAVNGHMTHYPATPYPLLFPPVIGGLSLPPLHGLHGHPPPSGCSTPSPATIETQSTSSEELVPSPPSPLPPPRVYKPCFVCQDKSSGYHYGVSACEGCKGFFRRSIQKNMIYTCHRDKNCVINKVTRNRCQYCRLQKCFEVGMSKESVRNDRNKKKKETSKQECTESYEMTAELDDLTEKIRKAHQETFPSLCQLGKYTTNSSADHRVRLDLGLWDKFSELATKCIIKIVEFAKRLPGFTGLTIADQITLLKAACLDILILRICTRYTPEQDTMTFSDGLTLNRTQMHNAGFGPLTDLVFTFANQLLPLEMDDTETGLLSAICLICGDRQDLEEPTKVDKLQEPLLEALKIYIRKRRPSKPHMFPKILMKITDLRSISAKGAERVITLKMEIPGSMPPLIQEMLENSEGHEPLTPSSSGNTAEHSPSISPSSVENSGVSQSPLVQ
Sequence of Nuclear receptor subfamily 1 group I member 2 (Homo sapiens) (O75469 whole entry, looked up, the tested form may be a part): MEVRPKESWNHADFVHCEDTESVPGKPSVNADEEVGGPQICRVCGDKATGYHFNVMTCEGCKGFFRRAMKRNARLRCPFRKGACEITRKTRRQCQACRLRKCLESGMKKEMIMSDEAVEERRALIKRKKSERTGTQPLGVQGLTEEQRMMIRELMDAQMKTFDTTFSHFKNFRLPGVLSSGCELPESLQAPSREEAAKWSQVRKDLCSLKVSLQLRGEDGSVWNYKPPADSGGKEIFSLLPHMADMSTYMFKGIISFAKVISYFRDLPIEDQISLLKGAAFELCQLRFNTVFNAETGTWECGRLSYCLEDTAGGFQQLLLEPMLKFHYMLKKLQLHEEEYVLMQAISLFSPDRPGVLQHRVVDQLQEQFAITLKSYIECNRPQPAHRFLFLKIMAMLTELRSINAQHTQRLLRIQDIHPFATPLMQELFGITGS
Sequence of Retinoic acid receptor alpha (Homo sapiens) (P10276 whole entry, looked up, the tested form may be a part): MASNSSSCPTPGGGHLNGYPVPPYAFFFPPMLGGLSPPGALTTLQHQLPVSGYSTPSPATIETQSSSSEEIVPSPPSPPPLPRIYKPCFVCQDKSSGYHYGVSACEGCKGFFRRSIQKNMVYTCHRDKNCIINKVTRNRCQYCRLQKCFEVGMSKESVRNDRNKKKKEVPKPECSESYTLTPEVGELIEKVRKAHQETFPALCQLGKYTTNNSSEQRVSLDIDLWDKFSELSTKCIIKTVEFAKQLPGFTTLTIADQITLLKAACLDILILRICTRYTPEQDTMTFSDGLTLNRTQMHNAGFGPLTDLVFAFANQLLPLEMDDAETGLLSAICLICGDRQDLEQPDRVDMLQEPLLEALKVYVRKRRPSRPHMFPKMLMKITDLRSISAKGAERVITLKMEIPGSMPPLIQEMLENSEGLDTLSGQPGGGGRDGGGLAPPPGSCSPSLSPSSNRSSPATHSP
Sequence of Myc proto-oncogene protein (Homo sapiens) (P01106 whole entry, looked up): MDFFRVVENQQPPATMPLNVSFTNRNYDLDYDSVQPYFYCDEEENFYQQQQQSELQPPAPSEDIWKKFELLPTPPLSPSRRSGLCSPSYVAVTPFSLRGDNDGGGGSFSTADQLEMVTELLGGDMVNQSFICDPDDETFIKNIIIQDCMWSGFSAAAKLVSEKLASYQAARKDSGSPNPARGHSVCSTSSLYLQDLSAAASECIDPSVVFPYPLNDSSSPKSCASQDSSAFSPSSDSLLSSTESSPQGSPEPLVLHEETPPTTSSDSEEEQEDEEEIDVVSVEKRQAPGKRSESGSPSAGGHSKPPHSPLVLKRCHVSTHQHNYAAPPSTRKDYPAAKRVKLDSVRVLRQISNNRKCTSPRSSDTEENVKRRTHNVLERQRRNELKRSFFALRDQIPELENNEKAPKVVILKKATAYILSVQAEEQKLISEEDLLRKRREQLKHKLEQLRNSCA
Sequence of human Peroxisome Proliferator-activated Receptor alpha (PPARa), PPARA (gene 5465) (Q07869 whole entry, looked up): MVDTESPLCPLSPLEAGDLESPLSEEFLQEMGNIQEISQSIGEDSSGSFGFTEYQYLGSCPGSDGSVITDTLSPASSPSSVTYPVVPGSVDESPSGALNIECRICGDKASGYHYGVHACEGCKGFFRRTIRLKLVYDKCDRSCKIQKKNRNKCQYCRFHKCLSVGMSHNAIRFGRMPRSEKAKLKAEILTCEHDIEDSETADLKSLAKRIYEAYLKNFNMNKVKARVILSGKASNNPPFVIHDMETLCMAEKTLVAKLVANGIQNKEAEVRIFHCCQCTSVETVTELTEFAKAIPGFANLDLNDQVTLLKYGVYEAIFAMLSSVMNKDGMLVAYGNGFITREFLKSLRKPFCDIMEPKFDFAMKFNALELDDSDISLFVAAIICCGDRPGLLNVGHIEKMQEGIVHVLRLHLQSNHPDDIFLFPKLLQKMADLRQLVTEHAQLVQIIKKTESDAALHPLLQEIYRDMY

Broadly, the AC50 is the concentration at which the activity in the assay is half-maximal. With `O=C(OCCCCCOC(=O)c1ccccc1)c1ccccc1`, the molecule was called inactive in assay [1], in assay [2], in assay [3], in [4], in assay [5] and in [6]. Besides, the result in assay [7], in [8], in assay [9], in [10], in [11] and in [12] was inactive. In addition, the result in assay [14] and in assay [15] was inactive. In [13], the AC50 was 29.7 µM (active).
Consider `CC(C)c1ccc(C(=O)N=C(N)N)cc1S(C)(=O)=O`, for which the molecule was called inactive in assay [1], in assay [2], in [3], in assay [4], in [5] and in assay [6]. Also, the result in assay [7], in [8], in assay [9], in [10], in assay [11] and in assay [16] was inactive. Besides, the result in assay [13], in [14] and in [15] was inactive.
`CN[C@H]1CC[C@@H](c2ccc(Cl)c(Cl)c2)c2ccc(S(N)(=O)=O)cc21`: the outcome in assay [1], in assay [2], in [3], in assay [4], in assay [5] and in assay [6] was inactive. The molecule was classed as inactive in assay [10], in [14] and in [15]. Moreover, the AC50 in [17] was 33.4 µM (active); in [7], 14.3 µM (active); in [8] it was 30.4 µM (active); in assay [9], 15.2 µM (active); in assay [11], 30.9 µM (active); in assay [13], 6.14 µM (active).
With `NCC1(Cc2noc(=O)[nH]2)CCCCC1`, the molecule was called inactive in assay [1], in [2], in assay [3], in [4], in assay [5] and in assay [6]. Besides, the result in [17], in assay [7], in assay [8], in [9], in assay [11] and in assay [16] was inactive. Besides, the result in [13], in [15] and in assay [18] was inactive.
As for `CCNc1cccc(C)c1`, the call in assay [1], in assay [2], in [3], in [4], in assay [5] and in assay [6] was inactive. For the same molecule, the result in assay [7], in [8], in [9], in assay [19], in [10] and in assay [11] was inactive. Further, the molecule was called inactive in assay [12], in assay [13], in [14], in [15] and in assay [18].
In the case of `CCCCCCCCCCC`, the outcome in [1], in assay [2], in [3], in assay [4], in assay [5] and in assay [6] was inactive. In addition, the result in assay [17], in assay [7], in assay [8], in assay [9], in assay [19] and in assay [11] was inactive. The outcome in assay [13] was inactive.
For `CCCCCCC(=O)OCC`, the outcome in [1], in assay [2], in assay [3], in [4], in [5] and in assay [6] was inactive. For the same molecule, the result in assay [7], in assay [8], in assay [9], in assay [10], in assay [11] and in [16] was inactive. For the same molecule, the call in assay [12], in assay [13] and in assay [18] was inactive. Further, the half-maximal activity concentration (AC50) in assay [15] was 57.3 µM (active).
Regarding `O=C(O)CCCCC(=O)O`, the result in assay [1], in [2], in assay [3], in assay [4], in assay [5] and in [6] was inactive. Further, the outcome in [17], in [7], in assay [8], in assay [9], in assay [11] and in assay [13] was inactive. In addition, the call in assay [18] was inactive.
